Data: ChEMBL document CHEMBL1961873, “Compounds: GSK PKIS; Assays: Nanosyn kinase panel” (2012)

What was measured:
[1] = molecular target: Ribosomal protein S6 kinase alpha-6 (Homo sapiens) (UniProt Q9UK32); conditions: at 1 µM;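 note: each value is a mean inhibition of RSK4 from a GSK PKIS panel screen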
[2] = molecular target: T1, Serine/threonine-protein kinase Sgk1 (Homo sapiens) (UniProt O00141); conditions: at 0.1 µM
T1 sequence (whole entry): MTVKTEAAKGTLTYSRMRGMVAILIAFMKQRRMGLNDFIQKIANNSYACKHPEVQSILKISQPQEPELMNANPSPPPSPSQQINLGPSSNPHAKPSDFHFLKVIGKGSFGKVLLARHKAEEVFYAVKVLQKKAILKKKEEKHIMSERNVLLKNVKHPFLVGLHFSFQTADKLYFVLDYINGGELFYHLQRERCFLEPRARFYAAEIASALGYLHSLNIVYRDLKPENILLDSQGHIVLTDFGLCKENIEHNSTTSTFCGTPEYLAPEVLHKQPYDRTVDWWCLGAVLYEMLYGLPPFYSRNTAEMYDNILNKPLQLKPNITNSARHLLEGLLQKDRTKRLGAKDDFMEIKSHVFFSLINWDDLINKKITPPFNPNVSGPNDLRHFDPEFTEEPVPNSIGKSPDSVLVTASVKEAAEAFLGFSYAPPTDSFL

[3] = molecular target: T1, Serine/threonine-protein kinase Sgk1 (Homo sapiens); conditions: at 1 µM
[4] = molecular target: T2, Serine/threonine-protein kinase Sgk2 (Homo sapiens) (UniProt Q9HBY8); conditions: at 0.1 µM
T2 sequence (whole entry): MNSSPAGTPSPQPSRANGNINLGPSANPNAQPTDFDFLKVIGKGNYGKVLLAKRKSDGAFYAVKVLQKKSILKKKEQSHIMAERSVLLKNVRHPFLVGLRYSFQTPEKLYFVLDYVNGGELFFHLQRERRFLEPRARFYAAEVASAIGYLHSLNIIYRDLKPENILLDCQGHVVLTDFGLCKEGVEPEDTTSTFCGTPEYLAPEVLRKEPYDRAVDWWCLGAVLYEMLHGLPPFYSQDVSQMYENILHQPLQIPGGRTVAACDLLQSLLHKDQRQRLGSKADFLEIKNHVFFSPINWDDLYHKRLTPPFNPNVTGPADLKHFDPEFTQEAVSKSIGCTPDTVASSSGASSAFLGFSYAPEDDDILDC

[5] = molecular target: T2, Serine/threonine-protein kinase Sgk2 (Homo sapiens); conditions: at 1 µM
[6] = molecular target: T3, Serine/threonine-protein kinase Sgk3 (Homo sapiens) (UniProt Q96BR1); conditions: at 0.1 µM
T3 sequence (whole entry): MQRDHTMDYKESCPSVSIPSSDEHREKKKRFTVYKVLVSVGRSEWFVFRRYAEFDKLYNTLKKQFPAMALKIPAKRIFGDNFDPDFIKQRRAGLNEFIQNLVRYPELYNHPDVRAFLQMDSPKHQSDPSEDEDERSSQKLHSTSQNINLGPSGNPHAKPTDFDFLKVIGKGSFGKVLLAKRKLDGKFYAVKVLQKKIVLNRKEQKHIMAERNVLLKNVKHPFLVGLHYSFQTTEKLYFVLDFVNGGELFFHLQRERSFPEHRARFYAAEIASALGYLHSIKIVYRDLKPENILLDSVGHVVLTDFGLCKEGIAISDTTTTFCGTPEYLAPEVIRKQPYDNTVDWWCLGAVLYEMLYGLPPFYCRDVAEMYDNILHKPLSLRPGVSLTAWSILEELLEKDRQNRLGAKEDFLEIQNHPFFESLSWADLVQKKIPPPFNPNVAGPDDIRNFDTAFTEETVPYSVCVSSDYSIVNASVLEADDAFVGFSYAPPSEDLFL

[7] = molecular target: T3, Serine/threonine-protein kinase Sgk3 (Homo sapiens); conditions: at 1 µM
[8] = molecular target: 5'-AMP-activated protein kinase catalytic subunit alpha-1 (Homo sapiens) (UniProt Q13131); conditions: at 0.1 µM
[9] = molecular target: 5'-AMP-activated protein kinase catalytic subunit alpha-1 (Homo sapiens) (UniProt Q13131); conditions: at 1 µM
[10] = molecular target: 5'-AMP-activated protein kinase catalytic subunit alpha-2 (Homo sapiens) (UniProt P54646); conditions: at 0.1 µM
[11] = molecular target: 5'-AMP-activated protein kinase catalytic subunit alpha-2 (Homo sapiens) (UniProt P54646); conditions: at 1 µM
[12] = molecular target: T4, NUAK family SNF1-like kinase 1 (Homo sapiens) (UniProt O60285); conditions: at 0.1 µM
T4 sequence (whole entry): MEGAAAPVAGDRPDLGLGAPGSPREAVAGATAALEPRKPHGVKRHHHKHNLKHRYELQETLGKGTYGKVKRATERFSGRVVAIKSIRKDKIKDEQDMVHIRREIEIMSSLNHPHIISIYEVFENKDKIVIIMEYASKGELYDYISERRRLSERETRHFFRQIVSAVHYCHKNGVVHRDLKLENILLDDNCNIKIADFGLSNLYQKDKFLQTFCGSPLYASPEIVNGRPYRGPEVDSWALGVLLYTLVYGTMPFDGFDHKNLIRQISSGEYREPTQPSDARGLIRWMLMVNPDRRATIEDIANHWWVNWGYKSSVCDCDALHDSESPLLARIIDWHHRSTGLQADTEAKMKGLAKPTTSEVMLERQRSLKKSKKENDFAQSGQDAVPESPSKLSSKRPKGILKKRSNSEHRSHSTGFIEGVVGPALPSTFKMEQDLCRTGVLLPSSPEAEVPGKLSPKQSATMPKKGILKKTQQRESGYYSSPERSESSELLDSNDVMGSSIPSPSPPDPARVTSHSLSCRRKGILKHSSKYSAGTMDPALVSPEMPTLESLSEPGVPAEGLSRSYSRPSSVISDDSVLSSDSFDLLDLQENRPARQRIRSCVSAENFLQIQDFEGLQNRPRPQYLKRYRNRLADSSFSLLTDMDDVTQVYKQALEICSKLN

[13] = molecular target: T4, NUAK family SNF1-like kinase 1 (Homo sapiens); conditions: at 1 µM
[14] = molecular target: T5, Serine/threonine-protein kinase BRSK1 (Homo sapiens) (UniProt Q8TDC3); conditions: at 0.1 µM
T5 sequence (whole entry): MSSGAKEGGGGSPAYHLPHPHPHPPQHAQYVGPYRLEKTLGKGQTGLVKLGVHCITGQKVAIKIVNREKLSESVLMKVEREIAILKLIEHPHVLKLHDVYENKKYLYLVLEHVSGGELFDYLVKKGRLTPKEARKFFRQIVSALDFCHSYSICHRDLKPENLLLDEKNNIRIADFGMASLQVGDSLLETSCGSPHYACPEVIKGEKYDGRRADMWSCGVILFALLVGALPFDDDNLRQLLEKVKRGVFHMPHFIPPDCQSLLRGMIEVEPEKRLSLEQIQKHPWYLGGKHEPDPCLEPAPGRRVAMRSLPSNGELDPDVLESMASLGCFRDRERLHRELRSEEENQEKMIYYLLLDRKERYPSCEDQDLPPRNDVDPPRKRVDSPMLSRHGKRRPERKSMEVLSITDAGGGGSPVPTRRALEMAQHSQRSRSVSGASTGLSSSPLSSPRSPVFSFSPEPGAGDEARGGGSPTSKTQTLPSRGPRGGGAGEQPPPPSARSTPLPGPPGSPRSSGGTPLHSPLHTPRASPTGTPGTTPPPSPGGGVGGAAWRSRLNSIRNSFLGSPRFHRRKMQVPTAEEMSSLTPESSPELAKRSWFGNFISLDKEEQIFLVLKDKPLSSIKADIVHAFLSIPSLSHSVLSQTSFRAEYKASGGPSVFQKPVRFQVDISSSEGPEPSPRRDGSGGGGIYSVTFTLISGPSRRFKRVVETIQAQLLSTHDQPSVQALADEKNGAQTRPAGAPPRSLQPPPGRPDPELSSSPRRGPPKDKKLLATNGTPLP

[15] = molecular target: T5, Serine/threonine-protein kinase BRSK1 (Homo sapiens); conditions: at 1 µM
[16] = molecular target: T6, Serine/threonine-protein kinase BRSK2 (Homo sapiens) (UniProt Q8IWQ3); conditions: at 0.1 µM
T6 sequence (whole entry): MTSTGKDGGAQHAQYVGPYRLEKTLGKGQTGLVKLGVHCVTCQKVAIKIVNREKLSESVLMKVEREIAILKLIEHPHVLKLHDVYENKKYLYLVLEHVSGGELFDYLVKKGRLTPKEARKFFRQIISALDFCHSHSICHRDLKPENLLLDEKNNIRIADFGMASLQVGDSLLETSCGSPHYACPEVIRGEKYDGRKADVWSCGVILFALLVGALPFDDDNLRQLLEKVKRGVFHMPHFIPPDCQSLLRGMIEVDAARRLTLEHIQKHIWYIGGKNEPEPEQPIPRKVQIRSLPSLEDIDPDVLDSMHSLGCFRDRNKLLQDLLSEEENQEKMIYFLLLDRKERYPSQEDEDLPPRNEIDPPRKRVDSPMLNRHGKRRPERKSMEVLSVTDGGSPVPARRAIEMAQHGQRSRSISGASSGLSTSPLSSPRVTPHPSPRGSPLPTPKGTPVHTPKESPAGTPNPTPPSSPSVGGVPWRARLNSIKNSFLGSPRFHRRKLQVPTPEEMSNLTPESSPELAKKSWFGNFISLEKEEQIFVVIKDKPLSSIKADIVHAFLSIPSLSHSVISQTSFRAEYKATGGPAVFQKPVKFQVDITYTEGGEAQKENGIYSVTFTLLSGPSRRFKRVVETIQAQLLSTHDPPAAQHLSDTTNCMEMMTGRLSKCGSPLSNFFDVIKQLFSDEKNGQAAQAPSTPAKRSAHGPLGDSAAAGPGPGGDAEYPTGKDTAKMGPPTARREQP

[17] = molecular target: T6, Serine/threonine-protein kinase BRSK2 (Homo sapiens); conditions: at 1 µM
[18] = molecular target: Calcium/calmodulin-dependent protein kinase type 1D (Homo sapiens) (UniProt Q8IU85); conditions: at 0.1 µM
[19] = molecular target: Calcium/calmodulin-dependent protein kinase type 1D (Homo sapiens) (UniProt Q8IU85); conditions: at 1 µM
[20] = molecular target: Calcium/calmodulin-dependent protein kinase type II subunit alpha (Homo sapiens) (UniProt Q9UQM7); conditions: at 0.1 µM;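 note: reported values are averages (mean inhibition of CAMK2A)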
Calcium/calmodulin-dependent protein kinase type II subunit alpha (Homo sapiens), sequence (Q9UQM7 whole entry): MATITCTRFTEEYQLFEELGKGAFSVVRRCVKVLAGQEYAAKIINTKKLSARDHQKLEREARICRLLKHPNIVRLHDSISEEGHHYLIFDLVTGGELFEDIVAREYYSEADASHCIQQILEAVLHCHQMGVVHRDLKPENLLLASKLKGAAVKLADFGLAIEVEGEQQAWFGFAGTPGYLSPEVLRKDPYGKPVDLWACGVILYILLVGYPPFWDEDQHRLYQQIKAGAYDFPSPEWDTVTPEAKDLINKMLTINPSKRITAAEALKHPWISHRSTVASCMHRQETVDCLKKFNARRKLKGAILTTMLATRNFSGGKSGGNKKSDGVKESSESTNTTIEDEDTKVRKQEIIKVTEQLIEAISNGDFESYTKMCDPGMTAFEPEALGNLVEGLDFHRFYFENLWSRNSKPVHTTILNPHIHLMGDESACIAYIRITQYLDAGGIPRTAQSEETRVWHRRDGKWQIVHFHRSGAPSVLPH

5'-AMP-activated protein kinase catalytic subunit alpha-1 (Homo sapiens), sequence (Q13131 whole entry, looked up): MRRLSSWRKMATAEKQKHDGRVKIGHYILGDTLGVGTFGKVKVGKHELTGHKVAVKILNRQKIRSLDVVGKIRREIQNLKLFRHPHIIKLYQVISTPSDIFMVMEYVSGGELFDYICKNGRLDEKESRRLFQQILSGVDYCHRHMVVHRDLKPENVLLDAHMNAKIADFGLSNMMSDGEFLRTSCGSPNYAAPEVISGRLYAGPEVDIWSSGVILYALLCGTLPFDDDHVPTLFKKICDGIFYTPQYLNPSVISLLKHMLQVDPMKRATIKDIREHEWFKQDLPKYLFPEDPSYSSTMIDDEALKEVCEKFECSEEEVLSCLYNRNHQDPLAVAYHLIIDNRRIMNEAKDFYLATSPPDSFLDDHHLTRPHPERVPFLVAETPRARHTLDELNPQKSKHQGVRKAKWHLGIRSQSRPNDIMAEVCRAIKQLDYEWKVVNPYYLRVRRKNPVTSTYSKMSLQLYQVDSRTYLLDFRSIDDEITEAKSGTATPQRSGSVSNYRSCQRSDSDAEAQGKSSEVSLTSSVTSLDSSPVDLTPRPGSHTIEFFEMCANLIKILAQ
Ribosomal protein S6 kinase alpha-6 (Homo sapiens), sequence (Q9UK32 whole entry): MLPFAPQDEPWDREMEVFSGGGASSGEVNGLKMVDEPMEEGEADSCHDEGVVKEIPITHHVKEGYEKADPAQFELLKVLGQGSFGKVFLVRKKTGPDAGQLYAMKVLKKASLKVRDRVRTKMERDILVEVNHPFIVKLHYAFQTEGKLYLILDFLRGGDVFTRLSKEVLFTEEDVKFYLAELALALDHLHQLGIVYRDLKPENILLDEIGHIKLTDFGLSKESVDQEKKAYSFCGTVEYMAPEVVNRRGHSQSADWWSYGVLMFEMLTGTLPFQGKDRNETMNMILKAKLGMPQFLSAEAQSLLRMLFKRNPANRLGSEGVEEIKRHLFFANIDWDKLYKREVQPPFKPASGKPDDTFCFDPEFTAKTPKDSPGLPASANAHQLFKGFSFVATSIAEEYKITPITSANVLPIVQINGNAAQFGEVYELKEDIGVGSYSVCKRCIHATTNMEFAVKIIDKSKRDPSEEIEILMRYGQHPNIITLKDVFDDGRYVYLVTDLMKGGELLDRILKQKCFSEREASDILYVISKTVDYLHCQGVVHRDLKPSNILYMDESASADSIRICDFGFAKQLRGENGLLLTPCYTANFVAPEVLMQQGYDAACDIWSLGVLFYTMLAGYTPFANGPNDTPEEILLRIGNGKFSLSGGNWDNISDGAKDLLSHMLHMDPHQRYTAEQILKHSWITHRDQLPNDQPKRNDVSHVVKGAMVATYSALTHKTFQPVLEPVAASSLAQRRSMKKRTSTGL
Calcium/calmodulin-dependent protein kinase type 1D (Homo sapiens), sequence (Q8IU85 whole entry, looked up): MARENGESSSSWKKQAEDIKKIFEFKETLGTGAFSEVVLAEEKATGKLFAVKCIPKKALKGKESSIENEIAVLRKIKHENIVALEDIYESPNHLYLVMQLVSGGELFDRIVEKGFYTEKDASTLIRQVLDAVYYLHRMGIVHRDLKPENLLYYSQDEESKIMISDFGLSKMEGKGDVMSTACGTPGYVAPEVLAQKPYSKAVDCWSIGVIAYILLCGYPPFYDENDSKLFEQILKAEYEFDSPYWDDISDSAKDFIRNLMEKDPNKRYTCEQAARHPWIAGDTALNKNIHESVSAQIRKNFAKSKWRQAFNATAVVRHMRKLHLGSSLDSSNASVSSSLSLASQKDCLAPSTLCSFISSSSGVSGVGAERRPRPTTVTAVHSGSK
5'-AMP-activated protein kinase catalytic subunit alpha-2 (Homo sapiens), sequence (P54646 whole entry, looked up): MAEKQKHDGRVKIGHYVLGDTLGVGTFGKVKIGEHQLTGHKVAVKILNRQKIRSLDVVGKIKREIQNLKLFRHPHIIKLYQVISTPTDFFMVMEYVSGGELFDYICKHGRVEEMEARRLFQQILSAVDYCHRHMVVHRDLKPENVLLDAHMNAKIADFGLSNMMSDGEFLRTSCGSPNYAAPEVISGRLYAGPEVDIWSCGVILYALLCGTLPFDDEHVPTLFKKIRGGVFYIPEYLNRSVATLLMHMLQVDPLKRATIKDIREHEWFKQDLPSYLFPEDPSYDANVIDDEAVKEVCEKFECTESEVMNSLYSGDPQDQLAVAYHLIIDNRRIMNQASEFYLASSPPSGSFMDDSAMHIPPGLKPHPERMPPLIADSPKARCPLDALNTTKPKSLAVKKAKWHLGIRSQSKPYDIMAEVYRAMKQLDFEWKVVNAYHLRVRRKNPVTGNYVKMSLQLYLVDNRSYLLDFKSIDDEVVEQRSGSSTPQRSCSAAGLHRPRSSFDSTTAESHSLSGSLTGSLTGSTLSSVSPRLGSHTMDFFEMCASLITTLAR

Row | Compound | inhibition [1] [%] | inhibition [2] [%] | inhibition [3] [%] | inhibition [4] [%] | inhibition [5] [%] | inhibition [6] [%] | inhibition [7] [%] | inhibition [8] [%] | inhibition [9] [%] | inhibition [10] [%] | inhibition [11] [%] | inhibition [12] [%] | inhibition [13] [%] | inhibition [14] [%] | inhibition [15] [%] | inhibition [16] [%] | inhibition [17] [%] | inhibition [18] [%] | inhibition [19] [%] | inhibition [20] [%]
1 | Cc1ccc(O)cc1Nc1ccnc2ccc(S(C)(=O)=O)cc12 | 1.9 | 3.76 | 6.8 | 4.31 | 4.71 | 4.36 | 5.21 | 2.21 | 5.69 | 3.06 | 3.93 | 2 | 4.91 | 0.5 | 1.8 | 2.1 | 5.1 | -0.51 | 0.98 | 2.94
2 | FC(F)(F)c1ccc(-c2nn3ncccc3c2-c2ccnc(Nc3ccc4c(c3)OCCO4)n2)cc1 | 0.72 | 9.07 | 10.2 | 5.69 | 10.8 | 7.48 | 12.9 | 1.3 | 4.07 | 5.75 | 4.55 | 4.03 | 5.73 | 5.08 | 8.29 | 6.76 | 11.7 | 2.95 | -0.58 | -2.94
3 | C[C@@H](Oc1cc(-n2cnc3ccc(OCC4CCN(C)CC4)cc32)sc1C(N)=O)c1ccccc1C(F)(F)F | 54.9 | 0.5 | 2.02 | -2.58 | -0.14 | -1.97 | -2.55 | 5.76 | 32.6 | 2.88 | 14 | 50.5 | 76.6 | 22.4 | 61.1 | 33.9 | 74.5 | 0 | 4.15 | -0.63
4 | ON=C1CCc2cc(-c3nc(C4CCNCC4)[nH]c3-c3ccncc3)ccc21 | -0.49 | 0.64 | 0.87 | -0.56 | -1.29 | -1.46 | -0.07 | -0.26 | -1.59 | -1.32 | 2.64 | 0.54 | 1.89 | 1.34 | 0.41 | -0.35 | 1.99 | 0.14 | 11.8 | 1.63
5 | COC(=O)c1ccc2c(c1)C(=Cc1cc(Br)c(O)c(Br)c1)C(=O)N2 | 7.3 | 1.67 | 5.36 | 5.27 | 12.1 | 3.08 | 3.5 | 2.71 | 6.28 | 8.21 | 4.79 | -1.29 | 2.73 | 3.81 | 2.04 | 0.42 | 5.14 | 0.26 | 3.35 | 2.97
6 | Cc1cc(-c2ccccn2)cc(C)c1/C=C/c1cncc(-c2nn[nH]n2)c1 | 1.31 | 0.67 | 1.66 | 3.28 | -0.92 | 4.48 | 2.45 | 0.33 | 3.53 | 6.43 | 3.78 | 2.95 | 6.85 | 2.2 | -0.86 | 1.67 | 3.37 | 0.06 | 0.67 | 2.42
7 | CN(c1ccc(NC(=O)Nc2ccc(OC(F)(F)F)cc2)cc1)c1ccnc(Nc2cccc(S(N)(=O)=O)c2)n1 | -0.89 | 2.63 | 1.43 | 3.27 | 4.82 | 7.71 | 2.44 | 0.3 | 1.3 | -1.16 | 2.41 | -0.52 | 10.1 | 1.53 | 5.53 | 1.94 | 1.96 | -0.31 | 0.2 | 3.05
8 | Cc1ccc(NC(=O)CC2CC2)cc1-c1ccc(C(=O)NCC2CC2)cc1 | 1 | 2.06 | 4.1 | 4.31 | 1.34 | 2.72 | 0.18 | 1.98 | 3.58 | 1 | 3.66 | 2.19 | 3.71 | -0.17 | 0.46 | 1.82 | 3.93 | 0.97 | 0.89 | 2.5
9 | Nc1nccc(-c2c(-c3ccc(F)cc3)nn3cc(C(F)(F)F)ccc23)n1 | -1.48 | 1.36 | 0.06 | 2.28 | -4.03 | 3.01 | -3.28 | -1.23 | -0.36 | 0.94 | 0.34 | 0.16 | -3 | -0.37 | 0.47 | 0.15 | -0.77 | -1.67 | -2.05 | 0.49
10 | OCc1ccc(-c2nc(-c3ccccn3)c(-c3ccc4c(c3)OCO4)[nH]2)cc1 | 2.9 | 3.65 | 0.91 | 1.37 | 1.29 | 3.28 | 2.86 | 3.68 | 2.81 | 2.09 | 4.26 | 3.72 | 5.56 | 2.53 | 1.5 | 2 | 0.59 | 0.54 | 0.26 | 4.98
